Measles CPE: compounds protecting cells from measles virus cytopathic effect, primary screen, measles RdRp inhibitor project, single point, MLSMR library, absorbance | Measles virus-infected cells, CPE protection | protection (pct of control), % at 4 µM | hit rate 1.5% among 140,000 | AID 841, 2007; in the data active = protection mostly above about 24%, no sharp cut-off; inactive = mostly below about 26%
LYP act: LYP phosphatase activators, primary screen, biochemical, DiFMUP fluorescence, 2 µM; AID 697, 2007; activation, % at 2 µM; Tyrosine-protein phosphatase non-receptor type 22 (Homo sapiens), Q9Y2R2; hit rate 0.11% among 96,000; recombinant LYP; 0 = plate median, 100 = signal doubled;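 active = activation at 2 µM above a set limit, the mean plus 5 SD, cut at about 37% in these data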
Target sequence (Q9Y2R2 whole entry, looked up): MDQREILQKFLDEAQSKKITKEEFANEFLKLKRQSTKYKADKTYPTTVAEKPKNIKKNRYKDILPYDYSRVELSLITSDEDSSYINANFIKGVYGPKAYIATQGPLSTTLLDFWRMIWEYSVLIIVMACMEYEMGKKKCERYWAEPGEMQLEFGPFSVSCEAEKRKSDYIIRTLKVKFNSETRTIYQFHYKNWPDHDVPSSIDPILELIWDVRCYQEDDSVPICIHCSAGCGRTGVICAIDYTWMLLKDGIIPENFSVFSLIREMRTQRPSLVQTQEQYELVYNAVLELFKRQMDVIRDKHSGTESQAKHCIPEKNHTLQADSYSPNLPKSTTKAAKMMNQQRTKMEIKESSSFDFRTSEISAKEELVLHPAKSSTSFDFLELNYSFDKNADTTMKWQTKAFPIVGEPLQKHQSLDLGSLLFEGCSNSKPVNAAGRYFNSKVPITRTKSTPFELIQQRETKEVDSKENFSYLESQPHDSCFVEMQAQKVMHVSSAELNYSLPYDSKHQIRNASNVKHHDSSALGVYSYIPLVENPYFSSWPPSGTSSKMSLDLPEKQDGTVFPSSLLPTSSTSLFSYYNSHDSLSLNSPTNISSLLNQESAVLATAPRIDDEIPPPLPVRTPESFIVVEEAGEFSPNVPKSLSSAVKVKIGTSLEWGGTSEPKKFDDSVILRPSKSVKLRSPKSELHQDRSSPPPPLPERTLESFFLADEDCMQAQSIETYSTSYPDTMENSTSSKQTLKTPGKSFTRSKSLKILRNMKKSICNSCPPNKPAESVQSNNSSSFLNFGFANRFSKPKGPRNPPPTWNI
PTPN22 inh 2: PTPN22 phosphatase inhibitors, primary screen, biochemical, DiFMUP fluorescence, 2 µM | Tyrosine-protein phosphatase non-receptor type 22 (Homo sapiens), Q9Y2R2 | recombinant LYP catalytic domain | inhibition, % at 2 µM | hit rate 0.21% among 96,000;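 active = inhibition at 2 µM at or above a set limit, the screen mean plus 3 SD, cut at about 24% in these data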;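 note: 0% = DMSO with enzyme and 100% = enzyme fully blocked by orthovanadate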
Active calls of the source: *; . = not tested or not shown. A selection: hits, their analogues and other compounds. The true share with any hit is near 1.7%.

SMILES	Measles CPE	LYP act	PTPN22 inh 2
CCOC(=O)CN(C(=O)CSc1nnc(C)n1-c1ccccc1)c1cccc([N+](=O)[O-])c1	20	-3	0
CCn1c(COc2ccc(C)cc2)nnc1SCC(=O)Nc1cc(OC)ccc1OC	49*	-2	1
CN(C)c1ccc(/C=C/c2cc[n+]([O-])cc2)cc1	25	7	-6
CN(C)S(=O)(=O)c1cccc(C(=O)NC2CCCc3ccccc32)c1 (stereo not given)	13	9	-7
CCOc1ccc(C(=O)NCC(=O)OC2CCOC2=O)cc1OCC (stereo not given)	42*	-6	8
c1coc(-c2nc3c([nH]2)CCc2nonc2-3)c1	4	9	-10
COc1ccc(NC(=O)COC(=O)c2c(C)noc2C)c(OC)c1	6	1	-5
CCOC(=O)c1c(C)[nH]c(C)c1C(=O)COC(=O)c1cccc(S(=O)(=O)N(CC)CC)c1	1	-1	3
CCc1nc(Nc2ccc3c(c2)OCO3)c2oc3ccccc3c2n1	57*	0	4
CCCCn1c(-c2ccccc2)nc2c(=O)n(C)c(=O)[nH]c21	5	3	-5
Cn1c(=O)[nH]c(NC2CCCCC2)c([N+](=O)[O-])c1=O	3	.	.
CCCCc1c(O)nc(SCC(=O)Nc2ccc3c(c2)CCC3)[nH]c1=O	49*	.	.
O=C(Oc1ccc2cc(Br)ccc2c1)N1CCCCCC1	8	.	.
O=C(OC(C(=O)NCC1CCCO1)c1ccccn1)c1cccs1 (stereo not given)	4	-5	5
CC(=O)N(Cc1c(C#N)c2ccccc2n1C)c1ccccc1	5	7	-6
COC(=O)c1ccc(NC(=O)NC2CCCCC2)cc1	5	.	.
COc1ccc(-c2nc3c(c(=O)[nH]c(=O)n3Cc3ccccc3)n2C)cc1	2	-3	0
CC(=O)CSc1nc2ccccc2o1	21	0	3
O=c1c2ccccc2nc2n1C(CSCc1ccc(Cl)cc1)CS2 (stereo not given)	4	0	-3
Cc1cc2c(cc1C)/C(=C\C(N)=O)NC(C)(C)C2	44*	.	.
COc1ccc(C(=O)N2CCN(c3ccc([N+](=O)[O-])c(-n4nc(C)cc4C)c3)CC2)cc1	23*	.	.
CS/C(=N\S(=O)(=O)c1ccc(Cl)cc1)c1ccccc1	5	3	2
COc1ccccc1NC1=NCC(=O)N1Cc1ccccc1	11	-5	5
Cc1nn(C)cc1CNC(=O)c1cc2n(n1)C(C(F)(F)F)CC(c1cccs1)N2 (stereo not given)	20*	-5	5
COc1ccc(OC)c(Nc2ccc(Nc3cc(OC)ccc3OC)nn2)c1	23	.	.
SMILES	Measles CPE	LYP act	PTPN22 inh 2
CCCn1c(CN(C)Cc2ccccc2)nc2c1c(=O)n(C)c(=O)n2C	6	2	-3
CCOc1ccc(NC(=O)CN(c2ccc(OC)cc2)S(C)(=O)=O)cc1	12	2	-6
COc1ccc(CC(=O)Nc2c3c(nn2-c2ccccc2C)CS(=O)C3)cc1 (stereo not given)	11	27	-26
Cc1ccccc1C(=O)NC1CCN(CC(=O)Nc2c(C)cccc2C)CC1	39*	-10	7
O=C(c1ccc(CNS(=O)(=O)c2ccccc2)cc1)N1CCN(Cc2ccccc2)CC1	28*	7	-4
Cc1nn(C)c(C)c1CNC(=O)c1nn2c(c1Cl)NC(c1cccs1)CC2C(F)(F)F (stereo not given)	12	0	-2
O=C(COC(=O)c1n[nH]c2ccccc12)NC(=O)NC1CCCCC1	5	28	-33
NNc1nc(-c2ccccc2)nc2sc3c(c12)CCCC3	11	.	.
CCN(CC)S(=O)(=O)c1cccc(C(=O)Nc2ccc(Cl)cn2)c1	13	-1	-1
O=C(CN1C(=O)COc2ccccc21)NCCCN1CCN(Cc2ccccc2)CC1	7	9	-10
CCOc1ccc(/C=N/Nc2ccc(C(F)(F)F)cc2[N+](=O)[O-])cc1O	32*	.	.
O=C(c1ccccc1)N1CCN(Cc2ccccc2)CC1	3	1	-7
O=C(c1ccccc1)c1cc(-c2ccccc2)on1	5	3	-11
O=C(NCc1ccco1)C(=O)NCC1OCCN1S(=O)(=O)c1ccc(Cl)cc1 (stereo not given)	17	.	.
O=C(CSc1nc2ccccc2o1)Nc1ccc(Cl)cc1	26*	2	0
Cn1c(=O)c2c(nc(SCC(=O)c3cccs3)n2Cc2ccc(F)cc2)n(C)c1=O	8	6	-8
Cc1cc(C)c2c(c1)cc(C)c1nnc(SCC(=O)Nc3ccc(S(=O)(=O)N4CCCCC4)cc3)n12	50*	.	.
CCCCOc1ccc(C(=O)C(CN2CCOCC2)c2ccccc2)cc1 (stereo not given)	41*	0	-1
CN(CC(=O)NCc1ccncc1)S(=O)(=O)c1ccccc1	2	-2	3
CC(=O)OC1=C(C#N)Cn2ccc3cccc1c32	57*	5	-6
Cc1ccc(N(CCCCN2C(=O)c3ccccc3C2=O)C(=O)c2cccs2)cc1	2	-13	16
CCOC(=O)C(NCCCCl)c1ccccc1 (stereo not given)	6	-14	15
CC(C)c1ccccc1NC(=O)COC(=O)CNC(=O)c1ccc(Br)cc1	19	.	.
CC1CCN(C(=O)c2ccc(S(=O)(=O)N(C)C)cc2)C(C)C1 (stereo not given)	8	2	1
Cc1ccc(-c2nnn(CC(=O)Nc3ccccc3-c3ccccc3)n2)c(-n2cnnn2)c1	42*	-6	5
SMILES	Measles CPE	LYP act	PTPN22 inh 2
Cc1ccc(NC(=O)Cc2noc3ccccc23)c(C)c1	21*	.	.
Cc1csc(NC(=O)CSc2nnc(C)s2)n1	14	.	.
O=C(/C=C/c1ccccc1)N/C(=C/c1ccccc1)C(=O)N1CCCCC1	47*	8	-4
CC(=O)c1c(N2CCOCC2)nc(=S)n(-c2ccccc2)c1C	14	-6	7
CC(=O)c1c(C)nc2sc3c(=N)n(N)cnc3c2c1-c1ccc(Cl)cc1	2	.	.
CCOC(=O)c1ccc(NC(=O)CC2NCCNC2=O)cc1 (stereo not given)	8	-30	32*
Cc1cc(Cl)c(OCCCN(C)C)c(Br)c1	48*	.	.
FC(F)(F)c1nc(N2CCCC2)ncc1-c1nnnn1-c1ccccc1	62*	-2	7
CCCCCC(=O)N/N=C/c1cccs1	7	-1	6
COc1ccc2c(c1)Cc1sc(NC(=O)c3ccco3)nc1-2	2	8	-6
COc1ccc(CCNC(=O)c2ccc(CN3CCC(Cc4ccccc4)CC3)cc2)cc1	12	.	.
COc1ccccc1CNC(=O)c1ccccc1N	37*	16	-17
Cn1[nH]c(=O)c2ccccc2c1=O	10	.	.
CCC(=O)Nc1ccccc1C(=O)N1CCCC1	17	-1	2
CC1(C)C2CCC1(C)C(NC(=O)CCN1CCCCC1)C2 (stereo not given)	4	-3	1
COc1ccc(OC)c(-c2cc(C(=O)Nc3c(C)nn(Cc4ccccc4)c3C)no2)c1	4	-8	6
O=C1c2ccccc2-c2nccnc21	1	-2	2

Screens from PubChem BioAssay.
